Among all 5,500 compounds or so, about 2,000 (36%) were called active. Not shown: some 18% with an inconclusive outcome. No stated cut-off is given here; in the data, active means normalized growth mostly below about 0.91 (no sharp cut-off); inconclusive means no clear call, values can overlap the other calls; inactive means mostly above about 0.92. The list shows a part of the results.
Assay: chemical genetic growth profiling, strain panel (AID 1159580);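 further: tested at 20 µM; growth read once vehicle control cultures reached saturation at 30 °C; 1 = growth at the plate median or of vehicle wells; lower values mean less growth of the strain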
Settings: S. cerevisiae deletion strains, growth OD

Measured: normalized growth

O=c1cc(-c2ccccc2)oc2cc(O)c(O)cc12
active: locus YAL026C, strain drs2, active compounds read low 0.895 | locus YBR009C, strain hhf1, active compounds read low 0.894 | locus YDR069C, strain doa4, active compounds read low 0.819 | locus YJL164C, strain tpk1, active compounds read low 0.912 | locus YJL166W, strain qcr8, active compounds read low 0.876 | locus YLR262C, strain YPT6 (second series), active compounds read low 0.791 | locus YNL209W, strain ssb2, active compounds read low 0.851 | locus YOR106W, strain vam3, active compounds read low 0.826 | locus YOR270C, strain vph1, active compounds read low 0.773
inactive: locus YAL021C, strain ccr4, active compounds read low 0.934 | locus YAL030W, strain snc1, active compounds read low 0.949 | locus YBL061C, strain skt5, active compounds read low 0.946 | locus YBR023C, strain chs3, active compounds read low 0.973 | locus YBR171W, strain sec66, active compounds read low 0.974 | locus YBR231C, strain swc5, active compounds read low 0.948 | locus YBR279W, strain paf1, active compounds read low 0.945 | locus YCL011C, strain gbp2, active compounds read low 0.943 | locus YCL016C, strain dcc1, active compounds read low 0.948 | locus YCL061C, strain MRC1, active compounds read low 0.979 | locus YCL069W, strain vba3, active compounds read low 0.982 | locus YCR088W, strain abp1, active compounds read low 0.993 | locus YDL005C, strain med2, active compounds read low 0.977 | locus YDL040C, strain nat1, active compounds read low 0.986 | locus YDR001C, strain nth1, active compounds read low 0.981 | locus YDR137W, strain rgp1, active compounds read low 0.856 | locus YDR159W, strain sac3, active compounds read low 0.972 | locus YDR195W, strain ref2 1 | locus YDR297W, strain sur2, active compounds read low 0.952 | locus YDR334W, strain swr1, active compounds read low 0.96 | locus YDR335W, strain msn5, active compounds read low 0.979 | locus YDR392W, strain spt3, active compounds read low 0.979 | locus YEL003W, strain gim4, active compounds read low 0.964 | locus YEL037C, strain rad23, active compounds read low 0.967 | locus YEL061C, strain CIN8 (second series), active compounds read low 0.964 | locus YER015W, strain faa2, active compounds read low 0.946 | locus YER016W, strain bim1, active compounds read low 0.99 | locus YER111C, strain swi4, active compounds read low 0.951 | locus YER155C, strain BEM2 (second series), active compounds read low 0.971 | locus YFR010W, strain ubp6, active compounds read low 0.914 | locus YGL167C, strain pmr1, active compounds read low 0.949 | locus YGL173C, strain kem1, active compounds read low 0.933 | locus YGL227W, strain vid30, active compounds read low 0.973 | locus YGL240W, strain doc1, active compounds read low 0.943 | locus YGL253W, strain hxk2, active compounds read low 0.939 | locus YHR013C, strain ard1, active compounds read low 0.856 | locus YHR027C, strain rpn1, active compounds read low 0.945 | locus YHR030C, strain SLT2, active compounds read low 0.981 | locus YHR079C, strain IRE1, active compounds read low 0.972 | locus YHR142W, strain chs7, active compounds read low 0.941 | locus YJL092W, strain hpr5, active compounds read low 1 | locus YJL095W, strain BCK1 (second series), active compounds read low 0.972 | locus YJL095W, strain BCK1, active compounds read low 0.999 | locus YJL115W, strain asf1, active compounds read low 0.985 | locus YJL129C, strain trk1, active compounds read low 0.912 | locus YJL154C, strain vps35, active compounds read low 0.994 | locus YJL187C, strain SWE1, active compounds read low 0.946 | locus YJR066W, strain TOR1, active compounds read low 0.954 | locus YKL160W, strain elf1, active compounds read low 0.97 | locus YKR026C, strain gcn3, active compounds read low 0.98 | locus YKR091W, strain srl3, active compounds read low 0.983 | locus YLL001W, strain dnm1, active compounds read low 0.975 | locus YLL026W, active compounds read low 1.01 | locus YLL041C, strain sdh2, active compounds read low 0.976 | locus YLR027C, strain aat2, active compounds read low 0.975 | locus YLR113W, strain HOG1, active compounds read low 0.99 | locus YLR221C, strain rsa3, active compounds read low 0.949 | locus YLR258W, strain gsy2, active compounds read low 0.953 | locus YLR320W, strain mms22, active compounds read low 0.97 | locus YLR342W, strain FKS1, active compounds read low 0.936 | locus YLR357W, strain rsc2, active compounds read low 0.903 | locus YLR370C, strain arc18, active compounds read low 0.935 | locus YLR384C, strain iki3, active compounds read low 0.964 | locus YML120C, strain ndi1, active compounds read low 0.951 | locus YMR058W, strain fet3, active compounds read low 0.956 | locus YMR125W, strain sto1, active compounds read low 1.02 | locus YMR129W, active compounds read low 0.972 | locus YMR205C, strain PFK2, active compounds read low 0.955 | locus YMR231W, strain pep5, active compounds read low 0.958 | locus YNL071W, strain lat1, active compounds read low 0.995 | locus YNL183C, strain NPR1, active compounds read low 0.951 | locus YNL248C, strain rpa49, active compounds read low 1.02 | locus YNL322C, strain KRE1 (second series), active compounds read low 0.992 | locus YNR049C, strain mso1, active compounds read low 0.987 | locus YOR001W, strain rrp6, active compounds read low 0.991 | locus YOR070C, strain gyp1, active compounds read low 0.979 | locus YOR080W, strain dia2, active compounds read low 0.976 | locus YOR083W, strain WHI5, active compounds read low 0.961 | locus YOR231W, strain MKK1, active compounds read low 0.996 | locus YOR265W, strain rbl2, active compounds read low 0.95 | locus YOR290C, strain snf2, active compounds read low 0.939 | locus YPL051W, strain arl3, active compounds read low 0.943 | locus YPL078C, strain atp4, active compounds read low 0.986 | locus YPL106C, strain sse1, active compounds read low 0.855 | locus YPL240C, strain hsp82, active compounds read low 0.949 | locus YPL256C, strain CLN2, active compounds read low 0.955

Source: PubChem BioAssay AID1159580 (chemical genetic matrix, 2015)
